The values that follow come from PubChem BioAssay (NCATS).

Results filed as inconclusive are left out. Entries that show only a call come without a potency. Activity calls are given as the source filed them. Calls come from the whole dose curve.

The first assay can be described thus: Primary qHTS for inhibitors of MERS-S pseudo-typed particle cell entry (AID 1479149). Note: nearly all actives have a fitted effect of over 60% in size. Note: potency is the fitted concentration of half-maximal effect. As to conditions: MERS-S pseudotyped particle entry, luciferase; series mostly up to 57.1 µM. A general note: Quantitative high-throughput screening tests each substance at several concentrations.
In the case of `COc1ccnc2c1CCCCC2S(=O)c1nc2ccccc2[nH]1` (stereo not drawn), the Potency result was “inactive”.
For `CC1CC(=O)NN=C1c1ccc(NCC(C)(C)NCC(O)COc2cc(Cl)ccc2C#N)cc1` (stereo not drawn), the Potency result is “inactive”.
With `O=C1CC2(CCCC2)CC(=O)N1CCCCN1CCN(c2ncccn2)CC1`, the Potency result was “inactive”.
On to `O=C(OCC(O)CO)c1ccccc1Nc1ccnc2c(C(F)(F)F)cccc12` (stereo not drawn), for which the Potency entry was “inactive”.
With `CCCC(=O)O[C@]1(C(=O)CC)CC[C@H]2[C@@H]3CCC4=CC(=O)CC[C@]4(C)[C@H]3[C@@H](O)C[C@@]21C`, the Potency result is “inactive”.
Turning to `CCOCCn1c(N2CCCN(C)CC2)nc2ccccc21`, the Potency entry was “inactive”.
As for `CCCCC(CC)COC(=O)C(C#N)=C(c1ccccc1)c1ccccc1` (stereo not drawn), the Potency entry was “inactive”.
As to `COc1ccccc1OC(=O)Oc1ccccc1OC`, the Potency result was “inactive”.
Still for that read-out and setting: the entry for `C#C[C@]1(O)CC[C@H]2[C@@H]3CCC4=CC(=O)CCC4=C3C=C[C@@]21CC` is “inactive”.
As for `CN(C)[C@@H](CCOc1cccc2ccccc12)c1ccccc1`, the Potency is 20 µM (active).
Same read-out and setting: under `CN1CCC(=C2c3ccccc3CCc3sccc32)CC1` stands 10 µM (active).
Same read-out and setting: under `O=C1OC(c2ccc(O)cc2)(c2ccc(O)cc2)c2ccccc21` stands “inactive”.
Still for that read-out and setting: under `CCCCNc1ccc(C(=O)OCCN(CC)CC)cc1` stands “inactive”; under `CN1CCC(=C2c3ccccc3CCc3cccnc32)CC1`, “inactive”.
Turning to `CN(C)CCOC(c1ccccc1)c1ccc(Br)cc1` (stereo not drawn), the Potency entry was “inactive”.
With `C[C@H](O)C(=O)Nc1c(I)c(C(=O)NC(CO)CO)c(I)c(C(=O)NC(CO)CO)c1I`, the Potency entry is “inactive”.
As for `CCn1c(=O)c2c(nc(C=Cc3ccc(OC)c(OC)c3)n2C)n(CC)c1=O`, the Potency entry is “inactive”.
In the case of `Nc1ccn([C@H]2CC[C@@H](CO)O2)c(=O)n1`, the Potency result was “inactive”.
Take `Cc1ccc(N(CC2=NCCN2)c2cccc(O)c2)cc1`: the Potency entry was “inactive”.
For the molecule `CCCCNc1ccc(C(=O)OCCN(C)C)cc1`, the Potency entry was “inactive”.

A short description of a further assay: Primary qHTS for Vero E6 cytotoxicity: counterscreen for inhibitors of SARS-S pseudo-typed particle cell entry (AID 1479150). As to conditions: cell viability; series mostly up to 57.1 µM.
`COc1ccnc2c1CCCCC2S(=O)c1nc2ccccc2[nH]1` (stereo not drawn): the Potency entry was “inactive”.
`N#C/C(=C1/SC[C@@H](c2ccc(Cl)cc2Cl)S1)n1ccnc1`: the Potency entry is “inactive”.
For the molecule `CC1CC(=O)NN=C1c1ccc(NCC(C)(C)NCC(O)COc2cc(Cl)ccc2C#N)cc1` (stereo not drawn), the Potency result was “inactive”.
On to `CC1(C)CCC(C)(C)c2cc(NC(=O)c3ccc(C(=O)O)cc3)ccc21`, for which the Potency result is “inactive”.
Regarding `O=C1CC2(CCCC2)CC(=O)N1CCCCN1CCN(c2ncccn2)CC1`, the Potency result was “inactive”.
With `C=C1C[C@H]2[C@@H]3C=C(C)C4=CC(=O)CC[C@]4(C)[C@H]3CC[C@]2(C)[C@@]1(OC(C)=O)C(C)=O`, the Potency entry is “inactive”.
On to `O=C(OCC(O)CO)c1ccccc1Nc1ccnc2c(C(F)(F)F)cccc12` (stereo not drawn), for which the Potency result was “inactive”.
Turning to `Clc1ccc(C(Cn2ccnc2)OCc2ccsc2Cl)c(Cl)c1` (stereo not drawn), the Potency result was “inactive”.
With `CCCC(=O)O[C@]1(C(=O)CC)CC[C@H]2[C@@H]3CCC4=CC(=O)CC[C@]4(C)[C@H]3[C@@H](O)C[C@@]21C`, the Potency result was “inactive”.
In the case of `CCCCc1cc2ccccc2c(OCCN(C)C)n1`, the Potency result is “inactive”.
Still for that read-out and setting: the entry for `O[C@@H](COc1cccc2ncccc12)CN1CCN(C2c3ccccc3[C@@H]3[C@H](c4ccccc42)C3(F)F)CC1` (stereo partly drawn) is “inactive”; for `O=C(c1ccc(F)cc1)C1CCN(CCn2c(=O)[nH]c3ccccc3c2=O)CC1` it is “inactive”; for `CN(C)CCOC1=Cc2ccccc2Sc2ccc(Cl)cc21` it is “inactive”.
In the case of `Cc1ccc(Cl)c(OCC(O)CNC(C)(C)C)c1` (stereo not drawn), the Potency result is “inactive”.
The same measure, in the same setting: the entry for `CCOCCn1c(N2CCCN(C)CC2)nc2ccccc21` is “inactive”; for `CCCCC(CC)COC(=O)C(C#N)=C(c1ccccc1)c1ccccc1` (stereo not drawn) it is “inactive”.
Consider `COc1ccccc1OC(=O)Oc1ccccc1OC`, for which the Potency entry is “inactive”.
For `C#C[C@]1(O)CC[C@H]2[C@@H]3CCC4=CC(=O)CCC4=C3C=C[C@@]21CC`, the Potency entry was “inactive”.
With `C#C[C@]1(OC(C)=O)CC[C@H]2[C@@H]3CCC4=C[C@@H](OC(C)=O)CC[C@@H]4[C@H]3CC[C@@]21C`, the Potency entry is “inactive”.
As to `CN(C)[C@@H](CCOc1cccc2ccccc12)c1ccccc1`, the Potency entry is “inactive”.
With `COc1ccc2c(c1)c(CC(=O)O)c(C)n2C(=O)c1ccc(Cl)cc1`, the Potency entry is “inactive”.
With `CN1CCC(=C2c3ccccc3CCc3sccc32)CC1`, the Potency entry is “inactive”.
As to `O=C1OC(c2ccc(O)cc2)(c2ccc(O)cc2)c2ccccc21`, the Potency entry was “inactive”.
On the same count and under the same terms, under `CCCCCCCCCCCCCCCCCCOCC(O)CO` (stereo not drawn) stands “inactive”.
Still for that read-out and setting: the entry for `CCCCNc1ccc(C(=O)OCCN(CC)CC)cc1` is “inactive”.
Turning to `COc1ccc(CN2CCN(C(c3ccc(F)cc3)c3ccc(F)cc3)CC2)c(OC)c1OC`, the Potency result is “inactive”.
As for `CN1CCC(=C2c3ccccc3CCc3cccnc32)CC1`, the Potency entry is “inactive”.
Turning to `CN(C)CCOC(c1ccccc1)c1ccc(Br)cc1` (stereo not drawn), the Potency entry is “inactive”.
With `C[C@H](O)C(=O)Nc1c(I)c(C(=O)NC(CO)CO)c(I)c(C(=O)NC(CO)CO)c1I`, the Potency entry is “inactive”.
As for `CCn1c(=O)c2c(nc(C=Cc3ccc(OC)c(OC)c3)n2C)n(CC)c1=O`, the Potency entry was “inactive”.
`COC(=O)C1=C(C)NC(C)=C(C(=O)OC(C)(C)CN(C)CCC(c2ccccc2)c2ccccc2)C1c1cccc([N+](=O)[O-])c1` (stereo not drawn): the Potency result was “inactive”.
Consider `OC(CCCN1CCCCC1)(c1ccccc1)c1ccccc1`, for which the Potency result is “inactive”.
Turning to `Nc1ccn([C@H]2CC[C@@H](CO)O2)c(=O)n1`, the Potency entry is “inactive”.
Take `NS(=O)(=O)c1cc2c(cc1Cl)NCNS2(=O)=O`: the Potency entry was “inactive”.
With `Cc1ccc(N(CC2=NCCN2)c2cccc(O)c2)cc1`, the Potency result is “inactive”.
Same read-out and setting: under `CCCCNc1ccc(C(=O)OCCN(C)C)cc1` stands “inactive”; under `c1ccc(CNCCNCc2ccccc2)cc1`, “inactive”; under `CN1CCC(OC(c2ccccc2)c2ccccc2)CC1`, “inactive”.
